# Columns and labels:
# Test in all cases: PBM binding z-score (relative to random genomic background probes); higher = stronger binding; sequences stand for … in GC…GCGATTGACAGCGTAGAATGAAGG
# [1] = test system: RARb homodimer (NR concentration 270 nM)
# In short: (§1)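 The probes on custom Agilent 4×180K protein-binding microarrays were double-stranded, with 34-nt variable regions bearing direct-repeat seeds, single-nucleotide variants, half-site ablations and random human genomic background sequences. Incubation lasted 1 h with ligand-free nuclear receptor dimers in PBS pH 7.4, 2% milk, 0.02% Triton X-100, 1 mM DTT, 0.2 mg/mL BSA and 0.4 mg/ml salmon testes DNA. Antibodies against each partner (one per run) detected bound dimers, and fluorescence scans were regression-normalized. Binding z-scores take the random background probes as reference.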
# [2] = test system: RARg:RXRa (NR concentration 270 nM, RXRa partner concentration 90 nM)
# In short: as §1
# [3] = test system: RARg homodimer (NR concentration 270 nM)
# In short: as §1
# [4] = test system: RXRa DBDmut IVT, anti-RXR (DBD mutation: RXRa K156A/R161A, NR concentration 90 nM)
# In short: as §1
# [5] = test system: RXRa homodimer (NR concentration 180 nM)
# In short: as §1
# [6] = test system: THRa:RXRa (NR concentration 90 nM, RXRa partner concentration 90 nM)
# In short: as §1
# [7] = test system: THRa homodimer (NR concentration 90 nM)
# In short: as §1
# [8] = test system: VDR:RXRa (NR concentration 270 nM, RXRa partner concentration 90 nM)
# In short: as §1
# [9] = test system: VDR homodimer (NR concentration 270 nM)
# In short: as §1
sequence,measurement,setting,value
ACTATTAGTTGACTTAGGGCAACGGATACGACGC,PBM binding z-score,[1],0.939
same,PBM binding z-score,[2],0.643
same,PBM binding z-score,[3],1.01
same,PBM binding z-score,[4],0.466
same,PBM binding z-score,[5],0.497
same,PBM binding z-score,[6],1.47
same,PBM binding z-score,[7],0.279
same,PBM binding z-score,[8],0.248
same,PBM binding z-score,[9],-0.0346
CCCACTGGGCCAAAAAGGTCATTGATGCCGATAA,PBM binding z-score,[1],4.44
same,PBM binding z-score,[2],4.8
same,PBM binding z-score,[3],4.56
same,PBM binding z-score,[4],0.161
same,PBM binding z-score,[5],5.23
same,PBM binding z-score,[6],3.02
same,PBM binding z-score,[7],0.878
same,PBM binding z-score,[8],4.94
same,PBM binding z-score,[9],2.74
ACTATTAGTTGAGACGAGGGCTACCGATAGGTTG,PBM binding z-score,[1],-0.26
same,PBM binding z-score,[2],0.564
same,PBM binding z-score,[3],0.518
same,PBM binding z-score,[4],0.406
same,PBM binding z-score,[5],0.235
same,PBM binding z-score,[6],0.224
same,PBM binding z-score,[7],-0.838
same,PBM binding z-score,[8],-0.103
same,PBM binding z-score,[9],-0.209
CTCGAAAGGTCGGTTGAGGTTAGTATACGGATAA,PBM binding z-score,[1],2.64
same,PBM binding z-score,[2],3.18
same,PBM binding z-score,[3],3.08
same,PBM binding z-score,[4],1.15
same,PBM binding z-score,[5],2.6
same,PBM binding z-score,[6],4.85
same,PBM binding z-score,[7],0.58
same,PBM binding z-score,[8],3.58
same,PBM binding z-score,[9],0.818
GCTAATAGTTGAAAGGGCAACCGAATGATTCTCG,PBM binding z-score,[1],2.13
same,PBM binding z-score,[2],1.68
same,PBM binding z-score,[3],1.44
same,PBM binding z-score,[4],0.805
same,PBM binding z-score,[5],1.76
same,PBM binding z-score,[6],0.716
same,PBM binding z-score,[7],-0.4
same,PBM binding z-score,[8],0.767
same,PBM binding z-score,[9],0.235
CAAACTAGGTCAAGAGGTCAAAGTCCGCTTCCCG,PBM binding z-score,[1],5.9
same,PBM binding z-score,[2],8.2
same,PBM binding z-score,[3],8.13
same,PBM binding z-score,[4],2.89
same,PBM binding z-score,[5],8.25
same,PBM binding z-score,[6],4.44
same,PBM binding z-score,[7],2.61
same,PBM binding z-score,[8],6.26
same,PBM binding z-score,[9],4.47
AGTCAAAGTTCACTAGGTGACGTAAGATTCAGCT,PBM binding z-score,[1],4
same,PBM binding z-score,[2],5.11
same,PBM binding z-score,[3],5.68
same,PBM binding z-score,[4],4.42
same,PBM binding z-score,[5],3.96
same,PBM binding z-score,[6],2.33
same,PBM binding z-score,[7],0.0713
same,PBM binding z-score,[8],4.03
same,PBM binding z-score,[9],3.73
ATACCAAGGTGATCGTGAGGTCGTTCATACTAAC,PBM binding z-score,[1],1.73
same,PBM binding z-score,[2],2.21
same,PBM binding z-score,[3],0.992
same,PBM binding z-score,[4],0.992
same,PBM binding z-score,[5],1.58
same,PBM binding z-score,[6],3.38
same,PBM binding z-score,[7],2.71
same,PBM binding z-score,[8],3.58
same,PBM binding z-score,[9],3.68
ACTATTAGTCGAGACGAGGGCAACCGATAGGTTG,PBM binding z-score,[1],0.973
same,PBM binding z-score,[2],0.43
same,PBM binding z-score,[3],0.663
same,PBM binding z-score,[4],0.357
same,PBM binding z-score,[5],0.46
same,PBM binding z-score,[6],0.977
same,PBM binding z-score,[7],0.0699
same,PBM binding z-score,[8],0.293
same,PBM binding z-score,[9],0.358
TCATATAGGTAAACAGGTCAAAGTCCGTAAGTTA,PBM binding z-score,[1],2.99
same,PBM binding z-score,[2],3.2
same,PBM binding z-score,[3],2.4
same,PBM binding z-score,[4],1.54
same,PBM binding z-score,[5],3.59
same,PBM binding z-score,[6],2.27
same,PBM binding z-score,[7],0.804
same,PBM binding z-score,[8],2.87
same,PBM binding z-score,[9],1.93
TCGAGGAGGTTAGTCGGGGCATTCAGCCAACATA,PBM binding z-score,[1],1.08
same,PBM binding z-score,[2],0.581
same,PBM binding z-score,[3],0.486
same,PBM binding z-score,[4],0.514
same,PBM binding z-score,[5],0.67
same,PBM binding z-score,[6],2.08
same,PBM binding z-score,[7],0.602
same,PBM binding z-score,[8],3.8
same,PBM binding z-score,[9],1.04
CGTCAAAGTTCAAGGTAACGTCACAGAAAGCAGC,PBM binding z-score,[1],4.13
same,PBM binding z-score,[2],5.4
same,PBM binding z-score,[3],6.15
same,PBM binding z-score,[4],4.55
same,PBM binding z-score,[5],4.78
same,PBM binding z-score,[6],3.12
same,PBM binding z-score,[7],1.48
same,PBM binding z-score,[8],3.96
same,PBM binding z-score,[9],3.12
CCTCCTGGGCCATCAGGTCATTGATATCAACGTT,PBM binding z-score,[1],2.47
same,PBM binding z-score,[2],1.98
same,PBM binding z-score,[3],1.71
same,PBM binding z-score,[4],-0.401
same,PBM binding z-score,[5],1.15
same,PBM binding z-score,[6],3.04
same,PBM binding z-score,[7],3.09
same,PBM binding z-score,[8],1.76
same,PBM binding z-score,[9],1.18
CATACAGGGTCAGCGAGGCCAGAGTAGGGACGGC,PBM binding z-score,[1],3.42
same,PBM binding z-score,[2],4.59
same,PBM binding z-score,[3],4.23
same,PBM binding z-score,[4],1.89
same,PBM binding z-score,[5],4.45
same,PBM binding z-score,[6],3.58
same,PBM binding z-score,[7],1.01
same,PBM binding z-score,[8],5.93
same,PBM binding z-score,[9],2.49
GCTAGTTGGTCAGTAAAAGGTCACGCACCGGTCG,PBM binding z-score,[1],5.17
same,PBM binding z-score,[2],6.19
same,PBM binding z-score,[3],5.77
same,PBM binding z-score,[4],0.692
same,PBM binding z-score,[5],6.35
same,PBM binding z-score,[6],3.75
same,PBM binding z-score,[7],2.43
same,PBM binding z-score,[8],4.36
same,PBM binding z-score,[9],2.07
CCTACTGGGCCATCAGGTCATGGATATCAACGTT,PBM binding z-score,[1],2.95
same,PBM binding z-score,[2],2.25
same,PBM binding z-score,[3],2.22
same,PBM binding z-score,[4],-0.124
same,PBM binding z-score,[5],1.66
same,PBM binding z-score,[6],3.47
same,PBM binding z-score,[7],3.47
same,PBM binding z-score,[8],1.54
same,PBM binding z-score,[9],0.959
GCATATAGGTAATAGAAGGTGAAAGTCCGATTGT,PBM binding z-score,[1],0.803
same,PBM binding z-score,[2],0.423
same,PBM binding z-score,[3],0.585
same,PBM binding z-score,[4],0.488
same,PBM binding z-score,[5],0.618
same,PBM binding z-score,[6],2.5
same,PBM binding z-score,[7],-0.242
same,PBM binding z-score,[8],0.0859
same,PBM binding z-score,[9],0.274
CGTCGAAGTTCAAGGTAACGTAACAGAAAGCAGC,PBM binding z-score,[1],1.95
same,PBM binding z-score,[2],2.79
same,PBM binding z-score,[3],3.25
same,PBM binding z-score,[4],3.69
same,PBM binding z-score,[5],2.21
same,PBM binding z-score,[6],2.07
same,PBM binding z-score,[7],0.792
same,PBM binding z-score,[8],2.09
same,PBM binding z-score,[9],1.74
TCTATTAGTTGGTTAGGGCAACCGAAACAGCGGA,PBM binding z-score,[1],0.686
same,PBM binding z-score,[2],0.47
same,PBM binding z-score,[3],0.667
same,PBM binding z-score,[4],0.779
same,PBM binding z-score,[5],0.412
same,PBM binding z-score,[6],0.638
same,PBM binding z-score,[7],0.431
same,PBM binding z-score,[8],0.428
same,PBM binding z-score,[9],0.587
CCTAGCAGGCCAAGCTGGGTCACTCAAGGCTTGA,PBM binding z-score,[1],2.2
same,PBM binding z-score,[2],1.64
same,PBM binding z-score,[3],1.65
same,PBM binding z-score,[4],-0.265
same,PBM binding z-score,[5],1.17
same,PBM binding z-score,[6],3.28
same,PBM binding z-score,[7],-0.143
same,PBM binding z-score,[8],0.17
same,PBM binding z-score,[9],-0.334
GCATATAGGTAATACAAGGAGAAAGTCCGATTGT,PBM binding z-score,[1],-0.449
same,PBM binding z-score,[2],0.152
same,PBM binding z-score,[3],0.156
same,PBM binding z-score,[4],0.562
same,PBM binding z-score,[5],-0.0159
same,PBM binding z-score,[6],1.9
same,PBM binding z-score,[7],-0.606
same,PBM binding z-score,[8],-0.177
same,PBM binding z-score,[9],-0.234
GCGACTGGGGCATCAGCAGGTTAACATAACTTAA,PBM binding z-score,[1],1.03
same,PBM binding z-score,[2],1.09
same,PBM binding z-score,[3],0.785
same,PBM binding z-score,[4],-0.118
same,PBM binding z-score,[5],0.5
same,PBM binding z-score,[6],1.04
same,PBM binding z-score,[7],-0.291
same,PBM binding z-score,[8],0.126
same,PBM binding z-score,[9],-0.312
TAGCCTAGGCCATTGGGCCAGTATAGTACGCATC,PBM binding z-score,[1],-0.0575
same,PBM binding z-score,[2],-0.137
same,PBM binding z-score,[3],0.339
same,PBM binding z-score,[4],-1.16
same,PBM binding z-score,[5],-0.506
same,PBM binding z-score,[6],-0.321
same,PBM binding z-score,[7],-0.972
same,PBM binding z-score,[8],-0.626
same,PBM binding z-score,[9],-0.404
CGAACTAGGTCAGCCAGGACAGTGAATACATTGA,PBM binding z-score,[1],2.65
same,PBM binding z-score,[2],3.04
same,PBM binding z-score,[3],4.54
same,PBM binding z-score,[4],1.2
same,PBM binding z-score,[5],1.54
same,PBM binding z-score,[6],3.12
same,PBM binding z-score,[7],1.45
same,PBM binding z-score,[8],3.1
same,PBM binding z-score,[9],0.353
GTTTACGGGTCAAAGGTTATAGCATGAATAGAAT,PBM binding z-score,[1],3.41
same,PBM binding z-score,[2],6.91
same,PBM binding z-score,[3],5.26
same,PBM binding z-score,[4],2.06
same,PBM binding z-score,[5],9.23
same,PBM binding z-score,[6],3.94
same,PBM binding z-score,[7],0.0413
same,PBM binding z-score,[8],5.82
same,PBM binding z-score,[9],1.99
CATACAGCGTCAGCTAGGCCAGAGTAGGGACGGC,PBM binding z-score,[1],-0.506
same,PBM binding z-score,[2],-0.321
same,PBM binding z-score,[3],-0.175
same,PBM binding z-score,[4],-0.697
same,PBM binding z-score,[5],-0.412
same,PBM binding z-score,[6],-0.637
same,PBM binding z-score,[7],-0.62
same,PBM binding z-score,[8],-0.851
same,PBM binding z-score,[9],-0.797

# — the supplement of paper PMC6555819
